Screen size: about 210,000 compounds; about 5,900 (2.8%) were called active. Roughly 5% stayed inconclusive and do not appear here. The sample holds actives, similar compounds and a random draw of the others, so the mix is not that of the screen. Values without a mark were called inactive. Calls come from the whole dose curve; as a rule, active = well fitted activation curve with a large enough effect; inconclusive = small, poorly fitted or top-dose-only effect; inactive = no such curve, though single readings can be large or run the other way.
Potency is the fitted concentration of half-maximal effect.

This assay can be described thus: qHTS Assay for Enhancers of SMN2 Splice Variant Expression. For activity change, positive = activation: % of control where 0% means no effect. Note: nearly all actives have a fitted effect of over 55% in size. Particulars: HEK293 SMN2-luciferase splicing reporter, luminescence, 30-36 h; series mostly up to 46.1 µM; activity change, positive = activation: at the top concentration. An outline of the steps:
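qHTS luciferase splicing reporter: luminescence rises when SMN2 exon 7 is included in transfected HEK293 cells. Compound exposure lasted 30-36 h at 37C, with 4.5 mM final sodium butyrate as control, followed by a ONE-Glo read.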
As for `COc1ccc2c(c1OC)C(=O)OC2Nc1nc(-c2ccccc2)cs1` (configuration not stated), the “activity change, positive = activation” value is 26.9%.

Consider `CCCCN(C)CCNC(=O)C1CCCN(S(=O)(=O)c2cccc3nsnc23)C1` (configuration not stated), for which the “activity change, positive = activation” value was -0.0075%. For `COc1cc(OC)cc(-c2nc3nc(C)c(CCC(=O)Nc4ccc(C)cc4)c(C)n3n2)c1`, the “activity change, positive = activation” value is -1.68%.

Consider `Cn1ncc(Br)c1C(=O)NCc1cccs1`, for which the “activity change, positive = activation” value is 2.37%. The same measure, in the same setting: then `CCOC(=O)c1sc2nc(SC)nc(-c3ccccc3)c2c1N`, with -19.5%.

For `COc1ccc(CNC(=O)Cn2nnc(-c3ccccc3F)n2)cc1`, the “activity change, positive = activation” value was 1.17%.

For the compound `CS(=O)(=O)c1sc2nc(-c3ccccc3)cc(-c3ccccc3)c2c1N`, the “activity change, positive = activation” value was 2.34%. For `Cc1ccc(NC(=O)Nc2sc3nc4n(c(=O)c3c2C)CCC(C)CC4)c(Cl)c1` (configuration not stated), the “activity change, positive = activation” value is 6.1%. The same measure, in the same setting: the same measure for `COc1ccc(CC(=O)c2ccc(O)cc2O)cc1OC`: 19.7%.

Turning to `COc1ccc(CCn2cc3c(c2-c2ccc(Br)cc2)c(=O)n(C)c(=O)n3C)cc1OC`, the “activity change, positive = activation” value was -0.506%. Still for that read-out and setting: then `Cc1cccc(C)c1Nc1nnc(SCC(=O)Nc2sccc2C#N)s1`, with 13.8%; and `COc1ccc(C2CC(c3cccs3)=Nc3ccccc3S2)cc1OC` (configuration not stated), with -15.2%. With `CCN(CC)S(=O)(=O)c1cc(C(=O)Nc2ccccn2)ccc1C`, the Potency is 22.4 µM (active). In the case of `Cc1ccc(NC(=O)c2sccc2C)cc1[N+](=O)[O-]`, the Potency is 14.1 µM (active). For `COc1cccc(CNC(=O)c2ccc3c(c2)N(Cc2ccc(C(F)(F)F)cc2)C(=O)c2ccccc2S3)c1OC`, the “activity change, positive = activation” value is 1.81%. In the case of `Fc1ccc(CSc2nnc(-c3cc4c(s3)-c3ccccc3CC4)o2)cc1`, the “activity change, positive = activation” value is -4.27%. The same measure, in the same setting: then `Cc1ccc2c(c1)-c1c(cnn1CC(=O)Nc1ccccc1C#N)CO2`, with -17.6%; and `Cc1ccc(Cl)cc1N(C)C(=O)Cn1nc(Cc2cccnc2)c2ccccc2c1=O`, with -1.29%; and `O=C(NNc1ncnc2c1cnn2-c1ccccc1)c1ccco1`, with -26.9%. On the same count and under the same terms, then `O=C(Nc1nc(-c2ccc(-c3ccccc3)cc2)cs1)c1cnccn1`, with -28.6%. Still for that read-out and setting: the same measure for `COc1ccc(CNC(=O)c2ccc(NC(=O)N3CC4CCCN4c4ccccc43)cc2)cc1` (configuration not stated): -6.58%.

As to `O=c1oc2ccccc2cc1-c1cn(-c2ccccc2)c(=S)[nH]1`, the “activity change, positive = activation” value was -69.9%. Turning to `COc1ccccc1Nc1nc(N)nc(N)c1S(=O)(=O)c1ccccc1`, the “activity change, positive = activation” value is 10.2%. Same read-out and setting: the same measure for `CCOc1ccccc1N(C)C(=O)c1cc2c(s1)-c1ccccc1OC2`: -13.3%.

With `Cc1ccc(C)c(N2CCN(Cc3nnc(-c4ccccc4)o3)CC2)c1`, the “activity change, positive = activation” value is -9.43%.

As to `COc1ccc2nc(Nc3nc4ccc(NC(C)=O)cc4s3)sc2c1`, the “activity change, positive = activation” value was -6.86%.

Consider `C/C(=N\Nc1ncc(Cl)cc1Cl)c1cccs1`, for which the Potency was 11.2 µM (active). Turning to `O=C(Oc1cccc(NC2=NS(=O)(=O)c3ccccc32)c1)c1ccncc1`, the “activity change, positive = activation” value was -1.12%.

On to `CC(C)(C)c1cnnn1-c1ccc([N+](=O)[O-])cc1`, for which the “activity change, positive = activation” value was 3.09%. For the compound `CCOc1cc(C)c(Cl)cc1S(=O)(=O)n1nnc2ccccc21`, the Potency is 17.8 µM (active). With `CCOc1ccc(NC(=O)N(CC(C)C)CC(C)C)cc1`, the “activity change, positive = activation” value was -13.7%. In the case of `Oc1ccc(/C=N/NC2=NCCCCC2)c(O)c1`, the Potency was 12.6 µM (active). On the same count and under the same terms, then `O=C(CSc1nnc2ccccn12)c1ccccc1`, with 12.6 µM (active). On to `CCc1nn(CCCC(=O)NC(C)c2ccccc2)c(=O)c2cc3occc3n12` (configuration not stated), for which the “activity change, positive = activation” value was 4.04%. With `Cc1ccc(S(=O)(=O)n2nc(-c3ccc(Cl)cc3)nc2NCc2ccccc2)cc1`, the “activity change, positive = activation” value is 3.98%. For the compound `CC1=C(C(=O)Nc2ccccc2)C(c2ccc(C)cc2)n2nc(SCc3ccccc3C)nc2N1` (configuration not stated), the “activity change, positive = activation” value was 6.65%. Take `Cc1nc2nc(NCc3cccc(Br)c3)[nH]n2c(=O)c1Cc1ccccc1`: the “activity change, positive = activation” value is 0.373%.

Take `CC(C)NC(=O)c1nn(-c2ccccc2F)nc1CO`: the “activity change, positive = activation” value was -25.4%. Regarding `Cc1ccc(NC(=O)Nc2ccc3oc(C)nc3c2)cc1`, the Potency was 11.2 µM (active). With `Cc1ccc(S(=O)(=O)NCC(=O)N(CC(=O)NC2CCCCC2)Cc2ccco2)cc1`, the Potency was 20 µM (active). `COc1ccc(C(=O)Nc2nncs2)c(OC)c1`: the Potency is 11.2 µM (active). As for `CCOC(=O)c1c(N)nn(C(=O)c2ccccc2)c1-c1ccccc1`, the “activity change, positive = activation” value was -1.78%.

On to `Cc1ccnc(NC(=O)c2ccc(NC(=O)c3ccco3)cc2)c1`, for which the Potency is 10 µM (active). `Cc1cc2c(cc1C)C(c1cccc(OC(C)C)c1)CC(=O)N2` (configuration not stated): the “activity change, positive = activation” value was 5.65%. Still for that read-out and setting: the same measure for `O=C(NCC12CC3CC(CC(C3)C1)C2)c1cc2nc(-c3ccccc3)cc(C(F)(F)F)n2n1`: 1.79%.

In the case of `Cc1nc(C)c(-c2csc(NCCc3ccccc3)n2)s1`, the “activity change, positive = activation” value was -52.2%. Still for that read-out and setting: then `Cc1cccc(NC(=O)c2nnn(CC(=O)Nc3ccc(C(C)C)cc3)c2N)c1C`, with -1.97%. As for `NS(=O)(=O)c1ccc(NC(=O)C(=O)Nc2ccc3nc4n(c(=O)c3c2)CCCCC4)cc1`, the “activity change, positive = activation” value is 0.304%.

Consider `O=C(Nc1cccc(S(=O)(=O)Nc2ccc(Cl)cc2)c1)c1ccc2c(c1)OCCO2`, for which the “activity change, positive = activation” value was -59.3%. For the compound `Cc1cc(C(=O)NCCCc2ccccc2)no1`, the “activity change, positive = activation” value was 24%. For the compound `C=CCN(c1ccc(C(=O)Nc2cc(C)cc(C)c2)cc1)S(C)(=O)=O`, the “activity change, positive = activation” value is -19.8%.

As to `CN(C)c1ccnc2sc3c(=O)n(Cc4ccccc4)cnc3c12`, the “activity change, positive = activation” value was -24%.

Values taken from PubChem BioAssay AID1458 (National Center for Advancing Translational Sciences (NCATS), 2008).
